Source: PubChem BioAssay (NCATS)
Results filed as inconclusive are left out. Calls of active or inactive are those of the source. Calls follow the shape of the dose curve; as a rule, active = well fitted curve in the direction sought with a large enough effect; inconclusive = small, poorly fitted or top-dose-only effect, or another doubt; inactive = no such curve, though single readings can be large; an effect the other way counts as inactive or inconclusive.
Potency is read from the fitted curve at half-maximal effect.

Assay: qHTS of pediatric cancer cell lines to identify multiple opportunities for drug repurposing: Confirmatory screen for SJ-GBM2 cells (AID 1347116); also: nearly all actives have a fitted effect of over 60% in size;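 as to activity change, negative = cytotoxic: plate controls were DMSO for no effect and bortezomib for full effect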
Details: SJ-GBM2 glioblastoma cells, viability; series mostly up to 45.9 µM; activity change, negative = cytotoxic: at the top concentration
In short: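 Viability measured as metabolically active cells via CellTiter-Glo luminescence following 48 hours of compound exposure, 11-point dilutions in confirmatory testing. 500-1,000 cells/well plated 5 hours before dosing; controls were DMSO and 2.3 µM bortezomib.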
In the case of `Clc1ccc2nsnc2c1NC1=NCCN1`, the “activity change, negative = cytotoxic” value is reported as 29.9% (inactive). With `CCC1(c2ccccc2)C(=O)NCNC1=O` the “activity change, negative = cytotoxic” value was 1.76% (inactive). For `O=C1c2c(O)ccc(O)c2C(=O)c2c(NCCNCCO)ccc(NCCNCCO)c21`, the Potency was 2080 nM (active). With `CC(C)Cc1ccc(C(C)C(=O)O)cc1` (stereo unspecified) the Potency was 1310 nM (active). In the case of `CCCCc1oc2ccccc2c1C(=O)c1cc(I)c(OCCN(CC)CC)c(I)c1`, the Potency is reported as 79400 nM (active). For `CN(C)CCCN1c2ccccc2CCc2ccc(Cl)cc21`, the “activity change, negative = cytotoxic” value was -19.2% (inactive). For `NC12CC3CC(CC(C3)C1)C2`, the “outcome” value was “inactive”. With `O=C(Nc1ccc([N+](=O)[O-])cc1Cl)c1cc(Cl)ccc1O` the Potency was 4070 nM (active). With `Clc1ccc(C(c2ccccc2Cl)C(Cl)Cl)cc1` (stereo unspecified) the “outcome” value was “inactive”. In the case of `CC[C@@]1(O)C(=O)OCc2c1cc1n(c2=O)Cc2cc3c(CN(C)C)c(O)ccc3nc2-1`, the Potency is reported as 1310 nM (active). For `CC#C[C@]1(O)CC[C@H]2[C@@H]3CCC4=CC(=O)CCC4=C3[C@@H](c3ccc(N(C)C)cc3)C[C@@]21C`, the “activity change, negative = cytotoxic” value was -14.7% (inactive).

Assay: qHTS of pediatric cancer cell lines to identify multiple opportunities for drug repurposing: Confirmatory screen for BT-37 cells (AID 1347117); also: nearly all actives have a fitted effect of over 55% in size;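 as to activity change, negative = cytotoxic: plate controls were DMSO for no effect and bortezomib for full effect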
Details: BT-37 pediatric cancer cells, viability; series mostly up to 45.9 µM; activity change, negative = cytotoxic: at the top concentration
In short: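 Cells (500-1,000/well) rested 5 h, then received compounds for 48 h; metabolically active cells were measured by CellTiter-Glo luminescence. Final concentrations spanned up to 46 µM (MIPE, 11-point) or 0.59 nM-46 µM (NPC, 8-point) in primary screens, 11-point in follow-ups.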
With `CCC1(c2ccccc2)C(=O)NCNC1=O` the “activity change, negative = cytotoxic” value was -0.438% (inactive). With `O=C1c2c(O)ccc(O)c2C(=O)c2c(NCCNCCO)ccc(NCCNCCO)c21` the Potency was 261 nM (active). With `CC(C)Cc1ccc(C(C)C(=O)O)cc1` (stereo unspecified) the “activity change, negative = cytotoxic” value was 0.481% (inactive). With `CN1CCN(CCCN2c3ccccc3Sc3ccc(Cl)cc32)CC1` the Potency was 16500 nM (active). For `COc1cc2c(c(OC)c1OC)-c1ccc(OC)c(=O)cc1[C@@H](NC(C)=O)CC2`, the Potency was 56.2 nM (active). For `NC(=O)NO`, the “activity change, negative = cytotoxic” value was -8.76% (inactive). With `CC(COc1ccccc1)N(CCCl)Cc1ccccc1` (stereo unspecified) the Potency was 18500 nM (active). With `CCCCc1oc2ccccc2c1C(=O)c1cc(I)c(OCCN(CC)CC)c(I)c1` the Potency was 50100 nM (active). For `NC12CC3CC(CC(C3)C1)C2`, the “activity change, negative = cytotoxic” value was 0.962% (inactive). With `O=C(Nc1ccc([N+](=O)[O-])cc1Cl)c1cc(Cl)ccc1O` the Potency was 1440 nM (active). For `COC(=O)Nc1nc2ccc(C(=O)c3cccs3)cc2[nH]1`, the Potency was 329 nM (active). With `CC[C@@]1(O)C(=O)OCc2c1cc1n(c2=O)Cc2cc3c(CN(C)C)c(O)ccc3nc2-1` the Potency was 117 nM (active). With `CC(C)NCC(O)c1ccc(O)c(O)c1` (stereo unspecified) the Potency was 5220 nM (active).

Assay: qHTS of pediatric cancer cell lines to identify multiple opportunities for drug repurposing: Confirmatory screen for TC32 cells (AID 1347118);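 also: cells exposed to compound for 48 h before the read; nearly all actives have a fitted effect of over 65% in size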; as to activity change, negative = cytotoxicity: % is scaled to controls: 0 for no effect and ±100 for the full control effect
Details: TC32 Ewing sarcoma cells viability qHTS; series mostly up to 45.9 µM; activity change, negative = cytotoxicity: at the top concentration
In short: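 Luminescent ATP read-out (CellTiter-Glo) of metabolically active TC32 cells after 48 h exposure. Concentration-response curves came from 11-point (MIPE, 0.78 nM–46 µM) or 8-point (NPC, 0.59 nM–46 µM) primary titrations; follow-up used 11 points.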
With `Clc1ccc2nsnc2c1NC1=NCCN1` the “activity change, negative = cytotoxicity” value was -27.5% (inactive). With `O=C1c2c(O)ccc(O)c2C(=O)c2c(NCCNCCO)ccc(NCCNCCO)c21` the Potency was 131 nM (active). In the case of `CC(C)Cc1ccc(C(C)C(=O)O)cc1` (stereo unspecified), the Potency is reported as 3690 nM (active). In the case of `CN(Cc1cnc2nc(N)nc(N)c2n1)c1ccc(C(=O)N[C@@H](CCC(=O)O)C(=O)O)cc1`, the Potency is reported as 36.9 nM (active). With `COc1cc2c(c(OC)c1OC)-c1ccc(OC)c(=O)cc1[C@@H](NC(C)=O)CC2` the Potency was 35.5 nM (active). In the case of `CC(CCc1ccc(O)cc1)NCCc1ccc(O)c(O)c1` (stereo unspecified), the Potency is reported as 20800 nM (active). For `NC(=O)NO`, the Potency was 20800 nM (active). With `CC(COc1ccccc1)N(CCCl)Cc1ccccc1` (stereo unspecified) the Potency was 7370 nM (active). In the case of `CCCCc1oc2ccccc2c1C(=O)c1cc(I)c(OCCN(CC)CC)c(I)c1`, the Potency is reported as 28200 nM (active). For `CN(C)CCCN1c2ccccc2CCc2ccc(Cl)cc21`, the “activity change, negative = cytotoxicity” value was -20% (inactive). For `NC12CC3CC(CC(C3)C1)C2`, the “activity change, negative = cytotoxicity” value was -6.55% (inactive). In the case of `O=C(Nc1ccc([N+](=O)[O-])cc1Cl)c1cc(Cl)ccc1O`, the Potency is reported as 2040 nM (active). With `COC(=O)Nc1nc2ccc(C(=O)c3cccs3)cc2[nH]1` the Potency was 131 nM (active). In the case of `O=C(c1ccc(OCCN2CCCCC2)cc1)c1c(-c2ccc(O)cc2)sc2cc(O)ccc12`, the Potency is reported as 16500 nM (active). In the case of `Clc1ccc(C(c2ccccc2Cl)C(Cl)Cl)cc1` (stereo unspecified), the “activity change, negative = cytotoxicity” value is reported as -27.2% (inactive). With `CC[C@@]1(O)C(=O)OCc2c1cc1n(c2=O)Cc2cc3c(CN(C)C)c(O)ccc3nc2-1` the Potency was 58.5 nM (active). For `CC#C[C@]1(O)CC[C@H]2[C@@H]3CCC4=CC(=O)CCC4=C3[C@@H](c3ccc(N(C)C)cc3)C[C@@]21C`, the Potency was 18500 nM (active).
